ANO1 block = blocks the mouse calcium-activated chloride channel TMEM16A. normalized B-score (activity score, 25-100; higher = stronger inhibition) at 10 µM. 310,000 tested, 1.2% active. HEK293 TMEM16A/YFP iodide influx fluorescence, ionomycin. Q8BHY3;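 active = ratio plate-corrected score three or more library SD toward inhibition, starting fluorescence score within five deviations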;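 also: score derived from kinetic fluorescence span divided by baseline fluorescence per well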
CHT block = human CHT choline transport inhibition | AID 488975 | B-score at 10 µM | 310,000 tested, 0.86% active | CHT-expressing cells, membrane potential dye, choline response; hits give low values | Q9GZV3;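 active = B-score over 3 SD under the library average, and starting fluorescence ratio not unusually high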;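 also: choline stimulus applied at its EC90 after an EC20 pre-addition; B-score computed on integrated fluorescence ratio after choline addition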
Target sequence (Q9GZV3 whole entry, looked up): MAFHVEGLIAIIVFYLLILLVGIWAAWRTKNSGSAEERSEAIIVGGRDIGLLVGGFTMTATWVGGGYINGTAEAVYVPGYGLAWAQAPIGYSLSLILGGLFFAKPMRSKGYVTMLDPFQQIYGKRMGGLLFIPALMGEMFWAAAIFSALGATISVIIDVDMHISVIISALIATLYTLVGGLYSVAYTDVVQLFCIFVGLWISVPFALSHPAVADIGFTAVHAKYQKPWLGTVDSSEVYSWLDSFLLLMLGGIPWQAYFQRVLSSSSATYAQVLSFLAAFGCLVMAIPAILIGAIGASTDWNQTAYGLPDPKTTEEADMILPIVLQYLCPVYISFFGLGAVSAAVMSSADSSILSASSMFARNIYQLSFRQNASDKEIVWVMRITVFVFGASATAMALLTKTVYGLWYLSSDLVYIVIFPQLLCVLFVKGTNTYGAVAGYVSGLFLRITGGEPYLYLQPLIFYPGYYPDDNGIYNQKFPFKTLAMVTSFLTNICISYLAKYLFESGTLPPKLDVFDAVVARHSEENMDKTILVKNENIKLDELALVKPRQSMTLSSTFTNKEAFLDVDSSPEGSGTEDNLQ
CHT PAM = allosterically activates the human high affinity choline transporter; B-score at 10 µM; Q9GZV3; 310,000 tested, 0.49% active; CHT-expressing cells, membrane potential dye, choline EC20; hits give high values; LV-AA mutant CHT in HEK293 cells; AID 488977;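 active = initial fluorescence not abnormally high and integrated response B-score, plate-corrected, over 3 SD above library mean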
ANO1 activ = mouse TMEM16A channel activation, primary screen; Q8BHY3; HEK293 TMEM16A/YFP-H148Q/I152L, iodide quench fluorescence; hits give low values; B-score at 10 µM; 340,000 tested, 0.3% active;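 active = fluorescence-ratio B-score plate-corrected deviation score at least 3 library SD below zero, with starting fluorescence score within 5 deviations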;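 also: channel opened by trigger with iodide after compound preincubation; score built on the fluorescence ratio of max minus min over baseline; more negative score means more quench and so TMEM16A activation or potentiation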
Active calls of the source: *. The list is not random: actives were taken first. Their share in the collection is about 2.3%.

CC(C)c1ccc(/C=C2\SC(=O)N(CC(=O)NC3CCS(=O)(=O)C3)C2=O)cc1 (configuration not stated) was read as ANO1 block inactive, CHT block inactive, CHT PAM inactive and ANO1 activ inactive.
`COc1cccc(NC(=O)CN(C)C(=O)c2cc3ccccc3cc2OC)c1` gave ANO1 activ -34*.
COCCN1C(=O)/C(=C/c2ccc(OCc3ccc(C(=O)O)cc3)c(OC)c2)SC1=Nc1ccccc1 was read as ANO1 block 100*, CHT block inactive, CHT PAM inactive and ANO1 activ inactive.
`COc1ccc(NC(=O)c2ccccc2SC)c(OC)c1` gave ANO1 block inactive, CHT block inactive, CHT PAM inactive and ANO1 activ -5.8*.
Screening COc1ccccc1NS(=O)(=O)c1cc2c3c(c1)CCN3C(=O)CC2 returned ANO1 block inactive, CHT block inactive, CHT PAM inactive and ANO1 activ inactive.
Screening O=C(COCc1cc(-c2ccc3c(c2)OCO3)on1)N1CCN(c2cccc(C(F)(F)F)c2)CC1 returned ANO1 block 25*, CHT block inactive, CHT PAM inactive and ANO1 activ inactive.
CCCCn1c(=O)nc2n(-c3ccccc3C)c3ccccc3cc-2c1=O was read as ANO1 block 25*, CHT block inactive, CHT PAM inactive and ANO1 activ inactive.
Screening CCCn1c(N)c(N(CCOC)C(=O)c2c(CC)noc2C)c(=O)[nH]c1=O returned ANO1 activ inactive.
`Cc1onc(-c2ccccc2Cl)c1C(=O)Nc1cccc2cccnc12` gave ANO1 block 100*, CHT block inactive, CHT PAM inactive and ANO1 activ inactive.
C=CCn1c(SCC(=O)Nc2ccc(OC)cc2)nc2c([nH]c3ccccc32)c1=O was read as ANO1 block inactive, CHT block inactive, CHT PAM inactive and ANO1 activ inactive.
`CCn1c(COc2cccc3ccccc23)nnc1SCC(=O)OC1CCCCC1` gave ANO1 block 100*, CHT block inactive, CHT PAM inactive and ANO1 activ inactive.
For Cc1ccc(SCC(=O)Nc2cc([N+](=O)[O-])ccc2O)cc1 the results were ANO1 block 25*, CHT block inactive, CHT PAM inactive and ANO1 activ inactive.
`COCCN(C(=O)CNC(=O)c1cccs1)C(C(=O)NC1CCCC1)c1cccs1` (configuration not stated) gave ANO1 block inactive, CHT block inactive, CHT PAM inactive and ANO1 activ inactive.
Screening CCOC(=O)Cn1c2ccc(C)cc2c2nc(C)sc21 returned ANO1 block inactive, CHT block inactive, CHT PAM inactive and ANO1 activ inactive.
`O=C(COC(=O)Cc1ccc(Cl)cc1)Nc1ccccc1-c1ccccc1` gave ANO1 block inactive, CHT block inactive, CHT PAM inactive and ANO1 activ inactive.
`c1ccc(-c2oc3ncnc(NCCCn4ccnc4)c3c2-c2ccccc2)cc1` gave ANO1 block 100*, CHT block inactive, CHT PAM inactive and ANO1 activ inactive.
Screening Cc1nnc(SC(C)C(=O)Nc2ncc(Cl)cc2Cl)n1Cc1ccccc1 (configuration not stated) returned ANO1 block inactive, CHT block inactive, CHT PAM inactive and ANO1 activ -20*.
Screening CC1=C(C(=O)O)CC(S(=O)(=O)O)C1(C)C (configuration not stated) returned ANO1 activ inactive.
Cc1c(S(=O)(=O)Nc2cccc3ccccc23)c(=O)n(C)c(=O)n1C was read as ANO1 block inactive, CHT block inactive, CHT PAM inactive and ANO1 activ inactive.
O=C(OCc1nnc(-c2ccccc2)o1)c1ccc([N+](=O)[O-])o1 was read as ANO1 block inactive, CHT block inactive, CHT PAM inactive and ANO1 activ inactive.
`NS(=O)(=O)c1ccc(CCNC(=O)Cc2ccc(S(=O)(=O)N3CCOCC3)s2)cc1` gave ANO1 block inactive, CHT block inactive, CHT PAM inactive and ANO1 activ inactive.
For Cc1ccccc1NC(=O)CSc1nnc(-c2ccco2)c(-c2ccco2)n1 the results were ANO1 block 25*, CHT block inactive, CHT PAM inactive and ANO1 activ inactive.
CC1(C)C[C@H]2C3=CCC4[C@@]5(C)CC[C@H](O[C@@H]6O[C@H](C(=O)O)[C@@H](O)[C@H](O)[C@H]6O)[C@@](C)(CO)C5CC[C@@]4(C)[C@]3(C)C[C@H](O)[C@@]2(CO)[C@@H](O)[C@@H]1O (some centres not stated) was read as ANO1 activ inactive.
For O=C(CSc1nnc2ccc(-c3ccccn3)nn12)N1CCCC1 the results were ANO1 activ inactive.
Screening Cc1ccc(-c2nnc(SCC(=O)NCCN3C(=O)CSC3=O)n2C)cc1 returned ANO1 activ inactive.
For CCCCCCCCN1[C@@H](CC(=O)OCC)c2cc(F)ccc2S1(=O)=O the results were ANO1 block 25*, CHT block inactive, CHT PAM inactive and ANO1 activ inactive.
O=C(NNC(=S)Nc1ccc(Br)cc1)c1ccc(N2CCOCC2)c([N+](=O)[O-])c1 was read as ANO1 block inactive, CHT block inactive, CHT PAM inactive and ANO1 activ inactive.
For COc1ccccc1N1CCN(C2CCCN(C(=O)CCc3cnn(C)c3)C2)CC1 (configuration not stated) the results were ANO1 block inactive, CHT block inactive, CHT PAM inactive and ANO1 activ inactive.
For CN(C)c1ccnc(Oc2ccccc2)c1C#N the results were ANO1 activ inactive.
`O=C(O)C1Oc2ccccc2C1c1ccccc1` (configuration not stated) gave ANO1 activ inactive.
CCSc1ccc([C@@H]2[C@H]3C(=O)N(C)C(=O)[C@H]3[C@]3(C(=O)OC)CCCCN23)cc1OC was read as ANO1 block inactive, CHT block inactive, CHT PAM inactive and ANO1 activ inactive.
Screening O=C(NCCC1CCCCN1S(=O)(=O)c1ccc(F)cc1)C(=O)NCc1ccccn1 (configuration not stated) returned ANO1 block inactive, CHT block inactive, CHT PAM inactive and ANO1 activ inactive.
Screening Cc1cc(=O)c2c(o1)C(=O)c1occc1C2=O returned ANO1 activ inactive.
For Cc1cc(C)cc(-n2c(C)cc(/C=N/NC(=O)CN(c3c(C)cccc3C)S(C)(=O)=O)c2C)c1 the results were ANO1 block inactive, CHT block inactive, CHT PAM inactive and ANO1 activ inactive.
`O=C1CCC(C(=O)N2CCc3ccccc3C2)CN1CCCN1CCOCC1` (configuration not stated) gave ANO1 block inactive, CHT block inactive, CHT PAM inactive and ANO1 activ inactive.
For O=S(=O)(c1cccs1)N1CCN(CC(O)COc2cc(Cl)ccc2Cl)CC1 (configuration not stated) the results were ANO1 block 25*, CHT block inactive, CHT PAM inactive and ANO1 activ -14*.
For Cc1ccc(N(CC(=O)N/N=C/c2cc(C)n(-c3ccccc3C)c2C)S(C)(=O)=O)cc1 the results were ANO1 block inactive, CHT block -7*, CHT PAM inactive and ANO1 activ inactive.

Screening data deposited in PubChem by Johns Hopkins Ion Channel Center.
